HT1080 IDH1KD tx: HT-1080 IDH1 knockdown cell toxicity (counter line); HT-1080 IDH1 knockdown viability, ATP luminescence, 48 h; Potency, µM (titrated, usually from 46.1 µM), for the others: at the highest dose activity, negative = toxicity, actives largely listed as cytotoxic; 360,000 tested, 2% active;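 also: 0% = DMSO wells and -100% = cell-free medium wells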
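In this qHTS, HT-1080 cells depleted of IDH1 are exposed for 48 h at 37 °C to compound titrations. Toxicity is scored from CellTiter-Glo luminescence, with DMSO as full viability and medium alone as none.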
KB-V1 MDR tox: KB-V1 MDR subline cytotoxicity | KB-V1 MDR cells viability, CellTiter-Glo, 72 h | Potency, µM (highest dose often 46.1 µM), hits mostly cytotoxic | 400,000 tested, 3.4% active | AID 1347076; also: % is scaled to controls: 0 for no effect and ±100 for the full control effect; nearly all actives have a fitted effect of over 60% in size
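Cytotoxicity via CellTiter-Glo luminescence after 72 h compound exposure at 37 degrees C. Cells: drug-selected KB-V1 line, DMEM phenol-red free plus 10% FBS. Compounds tested at multiple concentrations; normalized data fitted to concentration-effect curves.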
SW480 rerep: inducers of DNA re-replication in SW480 colon cancer cells; SW480 DNA re-replication, Hoechst DNA content imaging, 48 h; 340,000 tested, 1.8% active; AID 624297; Potency, µM (top dose mostly 46.1 µM), inactives show at the highest dose re-replication activation, usual class: activators; also: % of control where 0% means no effect; nearly all actives have a fitted effect of over 55% in size
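Treated cells incubate 48 hr (37 C, 5% CO2), are stained 40 min with Hoechst, and nuclear fluorescence is enumerated; a rise in nuclei with high DNA signal marks re-replication.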
KB-3-1 tox: kills parental KB-3-1 adenocarcinoma cells; KB-3-1 viability, CellTiter-Glo ATP luminescence, 72 h; 400,000 tested, 1.4% active; AID 1347075; Potency, µM (top dose mostly 46.1 µM), most hits filed as cytotoxic; also: % is scaled to controls: 0 for no effect and ±100 for the full control effect; nearly all actives have a fitted effect of over 60% in size
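Here the drug-naive KB-3-1 line serves as comparator for MDR sub-line selectivity; cells received compound titrations, 72 h at 37 °C, then CellTiter-Glo readout.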
MCF10A rerep: DNA re-replication induction in MCF 10a cells; MCF 10A DNA re-replication, Hoechst nuclear intensity, 48 h; 350,000 tested, 2.9% active; Potency, µM (doses to about 46.1 µM), for inactives: top-dose activity, positive = re-replication, usual class: activators; also: % of control where 0% means no effect; nearly all actives have a fitted effect of over 50% in size
HT1080-NT tox: kills 2HG-producing HT-1080-NT fibrosarcoma cells; HT-1080-NT fibrosarcoma viability, CellTiter-Glo ATP luminescence, 48 h; Potency, µM (titrated, usually from 46.1 µM), inactives show at the top dose activity, negative = less viability, usual class: cytotoxic; 360,000 tested, 1.6% active;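 also: NT is the 2HG producing partner of a matched IDH1 knockdown line; 0% = DMSO-treated cells and -100% = media-only wells without cells; nearly all actives have a fitted effect of over 55% in size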
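HT-1080-NT; 750 cells/well; 5% FBS RPMI; 48 h compound, 37 degrees C; CellTiter-Glo luminescence; curve fitting and curve-class assignment.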
* = called active by the depositor; ! = repeats disagree. Shown are actives, neighbours in structure and some others; about 8% of the full set was active somewhere. Calls follow the shape of the dose curve; as a rule, active = well fitted curve in the direction sought with a large enough effect; inconclusive = small, poorly fitted or top-dose-only effect, or another doubt; inactive = no such curve, though single readings can be large; an effect the other way counts as inactive or inconclusive. Potency is read from the fitted curve at half-maximal effect.

Screening COc1cc2occc2c2oc(=O)ccc12 returned HT1080 IDH1KD tx 5%, KB-V1 MDR tox inactive, SW480 rerep inconclusive, KB-3-1 tox inactive, MCF10A rerep 0% and HT1080-NT tox 9%.
Screening Cc1c(-c2cccc(Cl)c2)nc2ccccc2c1C(=O)N1CCC2(CC1)OCCO2 returned HT1080 IDH1KD tx inconclusive, KB-V1 MDR tox inconclusive, SW480 rerep -8%, KB-3-1 tox inactive, MCF10A rerep inconclusive and HT1080-NT tox -8%.
Screening C[C@]12CC[C@H]3[C@@H](CCC4=CC(=O)CC[C@@]43C)[C@@H]1CC[C@@H]2C(=O)CO returned HT1080 IDH1KD tx -23%, KB-V1 MDR tox 8.2µM*, SW480 rerep inconclusive, KB-3-1 tox inconclusive, MCF10A rerep inconclusive and HT1080-NT tox inconclusive.
For C[C@@H]1CC[C@H]2[C@@H](C)C(=O)O[C@@H]3O[C@@]4(C)CC[C@@H]1[C@]32OO4 the results were HT1080 IDH1KD tx -13%, KB-V1 MDR tox inconclusive, SW480 rerep inconclusive, KB-3-1 tox inactive, MCF10A rerep -14% and HT1080-NT tox -2%.
COC(=O)[C@]12OC[C@]34C([C@@H](O)[C@@H]1O)[C@]1(C)CC(=O)C(O)=C(C)[C@@H]1C[C@H]3OC(=O)[C@H](O)[C@@H]24 (some centres undefined) was read as HT1080 IDH1KD tx inconclusive, KB-V1 MDR tox inactive, SW480 rerep -64%, KB-3-1 tox inconclusive, MCF10A rerep 15µM* and HT1080-NT tox inconclusive.
O=C(NN=Cc1ccc(N(CCCl)CCCl)cc1)C(=O)c1c[nH]c2ccccc12 was read as HT1080 IDH1KD tx inconclusive, KB-V1 MDR tox inactive, SW480 rerep inconclusive, KB-3-1 tox inconclusive, MCF10A rerep 16µM* and HT1080-NT tox -18%.
For CCCCn1c(O)c(C(C)=NCc2ccc3c(c2)OCO3)c(=O)[nH]c1=O the results were HT1080 IDH1KD tx -1%, KB-V1 MDR tox inconclusive, SW480 rerep 0%, KB-3-1 tox inactive, MCF10A rerep -2% and HT1080-NT tox -2%.
O=C1NC(=O)C(Cc2ccccc2)(Cc2ccccc2)C(=O)N1Cc1ccccc1 was read as HT1080 IDH1KD tx inconclusive, KB-V1 MDR tox 16µM*, SW480 rerep inconclusive, KB-3-1 tox inconclusive, MCF10A rerep inconclusive and HT1080-NT tox inconclusive.
For Cn1c(O)c(/C=C2\N=c3ccccc3=C2CCNC(=S)NC2CC2)c(=O)n(C)c1=O the results were HT1080 IDH1KD tx -1%, KB-V1 MDR tox inactive, SW480 rerep inconclusive, KB-3-1 tox inactive, MCF10A rerep inconclusive and HT1080-NT tox 6%.
For C=CCN1CC[C@]23c4c5ccc(O)c4O[C@H]2[C@@H](O)C=C[C@H]3[C@H]1C5 the results were SW480 rerep -2% and MCF10A rerep 10%.
Screening CCCCn1c(=O)c(C(=O)NCc2ccccc2OC)c(O)c2ccccc21 returned HT1080 IDH1KD tx 4%, KB-V1 MDR tox inconclusive, SW480 rerep 10%, KB-3-1 tox 23µM*, MCF10A rerep 11% and HT1080-NT tox 23%.
N#CC1c2ccccc2-n2nncc2CN1Cc1cc(Cl)cc(Cl)c1 (centres undefined) was read as HT1080 IDH1KD tx 6.5µM*, KB-V1 MDR tox inconclusive, SW480 rerep inconclusive, KB-3-1 tox 5.8µM*, MCF10A rerep 6.5µM* and HT1080-NT tox 8.2µM*.
For CN(C)C(=O)Oc1ccc2nnc3ccnn3c2c1 the results were HT1080 IDH1KD tx 0%, KB-V1 MDR tox inactive, SW480 rerep -10%, KB-3-1 tox inactive, MCF10A rerep -18% and HT1080-NT tox 1%.
For COc1cc(/C=C/C(=O)c2c(O)n(CCc3ccccc3)c(=O)[nH]c2=O)ccc1O the results were HT1080 IDH1KD tx 12µM*, KB-V1 MDR tox inactive, SW480 rerep inconclusive, KB-3-1 tox inactive, MCF10A rerep inconclusive and HT1080-NT tox inconclusive.
`O=c1ccc2c(O)c3ccoc3cc2o1` gave HT1080 IDH1KD tx -1%, KB-V1 MDR tox inactive, SW480 rerep 0.18µM*, KB-3-1 tox inactive, MCF10A rerep 11% and HT1080-NT tox -2%.
CCN(CC)c1ccc(N=Cc2c(O)n(Cc3ccccc3)c(=O)[nH]c2=O)cc1 was read as HT1080 IDH1KD tx -15%, KB-V1 MDR tox inconclusive, SW480 rerep 0.52µM*!, KB-3-1 tox inactive, MCF10A rerep inconclusive and HT1080-NT tox -2%.
`CCOc1ccc(N=Cc2c(O)n(Cc3ccccc3)c(=S)[nH]c2=O)cc1` gave HT1080 IDH1KD tx 19%, KB-V1 MDR tox inactive, SW480 rerep -9%, KB-3-1 tox inactive, MCF10A rerep -24% and HT1080-NT tox 24%.
For CCC(C)C1N=C(c2ccccc2)c2cc(Cl)ccc2N(CC(=O)NCc2ccco2)C1=O (centres undefined) the results were HT1080 IDH1KD tx -13%, KB-V1 MDR tox inactive, SW480 rerep -14%, KB-3-1 tox inactive, MCF10A rerep -10% and HT1080-NT tox -3%.
`CC1=CC(O)C(O)C2(C)C1CC1OC(=O)CC3C(C)C(O)C(=O)C2C13CO` (centres undefined) gave HT1080 IDH1KD tx -9%, KB-V1 MDR tox inactive, SW480 rerep inconclusive, KB-3-1 tox 18µM*, MCF10A rerep 0% and HT1080-NT tox -2%.
For O=C(O)C(O)(c1ccccc1)C1CCCC1 (centres undefined) the results were HT1080 IDH1KD tx 9%, KB-V1 MDR tox inactive, SW480 rerep 3%, KB-3-1 tox inactive, MCF10A rerep inconclusive and HT1080-NT tox 10%.
`CCCCn1c(N)c(C(=O)OCCOC)c2nc3ccccc3nc21` gave HT1080 IDH1KD tx 16%, KB-V1 MDR tox inconclusive, SW480 rerep inconclusive, KB-3-1 tox inactive, MCF10A rerep inconclusive and HT1080-NT tox 14%.
Screening CSCCC(N=Cc1c(O)n(-c2ccc(Br)cc2)c(=O)[nH]c1=O)C(=O)OC(C)(C)C (centres undefined) returned HT1080 IDH1KD tx -4%, KB-V1 MDR tox inactive, SW480 rerep 4%, KB-3-1 tox inactive, MCF10A rerep 0% and HT1080-NT tox -6%.
For C[C@H]1O[C@@H](O[C@H]2[C@@H](O)C[C@H](O[C@H]3[C@@H](O)C[C@H](O[C@H]4CC[C@@]5(C)[C@H](CC[C@@H]6[C@@H]5CC[C@]5(C)[C@@H](C7=CC(=O)OC7)CC[C@]65O)C4)O[C@@H]3C)O[C@@H]2C)C[C@H](O)[C@@H]1O the results were HT1080 IDH1KD tx 0.15µM*, KB-V1 MDR tox 0.18µM*, SW480 rerep 0.21µM*, KB-3-1 tox inconclusive, MCF10A rerep 0.065µM* and HT1080-NT tox 0.21µM*.
Screening N[C@@H]1C[C@H]1c1ccccc1 returned HT1080 IDH1KD tx -4%, KB-V1 MDR tox inactive, SW480 rerep inconclusive, KB-3-1 tox inactive, MCF10A rerep 1% and HT1080-NT tox -12%.
